Sampled rows, rich in hits. Any-hit rate of the full collection: about 3.7%.
V-ATPase pH – regulators of yeast V-ATPase proton transport; response, % at 10 µM; hit rate 0.37% among 350,000; S. cerevisiae, pHLuorin cytosolic pH fluorescence; in the data active means response mostly above about 7.3%, no sharp cut-off; inactive means mostly below about 5.4%; further: actives read high
TIM10 inh – TIM10 yeast growth inhibition. AID 463195. S. cerevisiae TIM10 strain growth, BacTiter-Glo luminescence, 24 h. hit rate 1.4% among 330,000. inhibition, % at 10 µM;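 active means inhibition of 40% or more at the single tested concentration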;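 further: wild-type TIM10 isogenic control strain grown at permissive 25 °C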
tim10-1 inh – tim10-1 yeast growth inhibition; hit rate 2.2% among 330,000; inhibition, % at 20 µM; S. cerevisiae tim10-1 ts strain growth, BacTiter-Glo, 24 h;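 active means inhibition of at least 40%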;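 further: mutant grown at 25 °C; 0% = DMSO wells with yeast and 100% = wells holding no yeast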
tim23-1 inh – growth inhibitors of tim23-1 mutant yeast | S. cerevisiae tim23-1 growth, BacTiter-Glo luminescence, 24 h | inhibition, % at 20 µM | hit rate 1.3% among 330,000;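 active means growth inhibition of the mutant yeast at or above 50%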;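 further: temperature-sensitive mutant grown at 25 °C; plate controls were DMSO-treated mutant yeast for no effect and medium wells lacking yeast for full effect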
PfHsp90 yeast 2 – inhibits growth of yeast expressing Plasmodium falciparum Hsp90; hit rate 0.32% among 310,000; AID 504621; S. cerevisiae expressing PfHsp90, BacTiter-Glo ATP, 48 h; yeast lacking PDR1 and PDR3 efflux regulators; inhibition, % at 9.4 µM;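 active means every replicate shows inhibition above about 80%, whatever the replicate mean, limit read from the data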;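 further: 0% = DMSO neutral controls and 100% = 20 µM radicicol positive controls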
tim10 confirm – confirmation of TIM10 yeast growth inhibitors. S. cerevisiae tim10 strain growth, BacTiter-Glo luminescence, 24 h. AID 463215. inhibition, % at 10 µM. shares compounds with TIM10 inh. hit rate 63% among 4,600;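 active means inhibition of yeast growth at or above a set limit in either of two replicates at 10 µM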;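 further: this counterscreen used the strain with wild-type TIM10; 0% = yeast with DMSO and 100% = medium wells lacking yeast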
tim23-1 confirm – confirmation of tim23-1 mutant yeast growth inhibitors; inhibition, % at 20 µM; shares compounds with tim23-1 inh; AID 463218; hit rate 83% among 4,400; S. cerevisiae tim23-1 growth, BacTiter-Glo luminescence, 24 h;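 active means inhibition above about 39% in either of two replicate wells at 20 µM, limit read from the data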;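 further: temperature-sensitive tim23-1 mutant grown at 25 °C; 0% = DMSO wells with yeast and 100% = medium wells without yeast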
* = called active by the depositor; ? = inconclusive; · = no result shown.

SMILES	V-ATPase pH	TIM10 inh	tim10-1 inh	tim23-1 inh	PfHsp90 yeast 2	tim10 confirm	tim23-1 confirm
O=C(CCNC(=O)c1ccc([N+](=O)[O-])cc1)Nc1cc(C(F)(F)F)ccc1N1CCOCC1	3	·	·	·	·	·	·
O=C(Cc1cccs1)NCc1cc(Cl)cc(Cl)c1	-1	16	7	36	-12	·	·
Cc1cc(C2CCCCC2)n(O)c(=O)c1	0	59*	38	66*	109*	62*	53*
O=C(Nc1ccc(NC(=O)C2CC2)nc1)c1cccs1	-1	28	3	12	22	·	·
CC(C)(C)n1nc2c(c1NC(=O)Cc1ccccc1)CS(=O)(=O)C2	0	-14	-5	4	·	·	·
Nc1ccc(-c2nc3ncccc3o2)c(O)c1	-2	50*	1	58*	-10	43*	65*
O=C(O)c1cc(-c2ccc3c(c2)OCO3)nc2ccccc12	-2	7	9	7	13	·	·
NNC(=O)c1nnsc1-c1csnn1	0	·	·	·	-10	·	·
CCCCOc1ccc(-c2csc(N)n2)cc1[N+](=O)[O-]	-1	43*	23	53*	12	-2	63*
c1ccc(N/N=C(\Cc2ncc[nH]2)c2ccccc2)cc1	-2	20	13	21	14	·	·
O=c1c(-c2ccc3c(c2)OCCO3)coc2cc(O)cc(O)c12	0	41*	35	56*	18	36*	49*
Cc1cccc(N=N/C(=C\O)C(=O)c2cccs2)c1	-3	43*	38	58*	-56	45*	60*
CCC1(c2ccccc2)ON(c2c(Br)cccc2Br)C1=O (stereo not given)	3	71*	-52	78*	-26	56*	-48
Cc1ccc(C(=O)Nc2cccc(Oc3ccccc3)c2)o1	-1	50*	20	58*	10	56*	77*
CCOC(=O)c1c(N)sc(C(=O)Nc2ccccc2)c1C	-1	41*	-8	55*	46	31	68*
c1ccc2c(c1)ncn2CCC1CCCCC1	2	42*	34	53*	-3	35*	19
Cc1ccc(S(=O)(=O)CNC(=S)c2cccc(C)c2)cc1	-4	23	34	25	-18	·	·
O=C(c1ccc([N+](=O)[O-])o1)N1CCc2ccccc2C1	2	73*	38	59*	?	73*	35
CCC1CCCCN1C(=S)NC(=O)c1cc(Br)ccc1Cl (stereo not given)	4	53*	35	58*	-16	52*	53*
CCC(C)c1ccc(NC(=O)c2[nH]c(C)c(C(C)=O)c2C)cc1 (stereo not given)	1	43*	40	53*	-13	29	52*
O=C(NC(=S)NCc1ccccc1Cl)c1cccs1	8	46*	16	67*	2	51*	52*
NC(=O)c1cc2c(s1)-c1cc(Cl)ccc1SC2	0	34	36	37	11	·	·
COc1ccc(C(=O)c2ccc(OC)c(OC)c2)cc1OC	-6	5	19	18	-2	·	·
Cc1ccc(NC(=O)CNc2ccccc2N2CCCC2=O)cc1S(=O)(=O)N1CCOCC1	4	1	4	12	-3	·	·
COc1cccc(C(=O)Nc2ccccc2)c1	0	44*	25	50*	19	27	58*
SMILES	V-ATPase pH	TIM10 inh	tim10-1 inh	tim23-1 inh	PfHsp90 yeast 2	tim10 confirm	tim23-1 confirm
Cc1ccc(N=Nc2ccc(O)cc2)c(Br)c1	4	52*	-32	66*	116*	71*	-2
Cc1ccc(SCC(=O)Nc2cccnc2)cc1	3	-7	8	-4	-11	·	·
Cc1ccc(-n2c(C)csc2=N)cc1	-2	1	20	12	-2	·	·
CCC(C(=O)NC(C)(C)C)N(Cc1ccc(OC)cc1)C(=O)c1snc(C(N)=O)c1N (stereo not given)	0	·	·	·	·	·	·
COc1cccc(CN2CC(C(=O)NCCc3nccs3)CCC2=O)c1 (stereo not given)	4	·	·	·	·	·	·
CC(C)c1ccc(NC(=O)C2CCN(S(=O)(=O)c3ccc4c(c3)C(C)(C)C(=O)N4C)CC2)cc1	-1	3	10	11	-1	·	·
Cn1ncc([N+](=O)[O-])c1C(=O)n1nnc2ccccc21	-2	·	·	·	9	·	·
O=[N+]([O-])c1cc(C(F)(F)F)ccc1NCCNC(=S)Nc1ccc(Cl)cc1	4	56*	-32	81*	-23	50*	-15
N#C/C(=C\c1ccccc1Cl)C(=O)Nc1ccccn1	-3	43*	33	64*	3	23	42*
O=C1/C(=C\c2cc(Br)cc(Br)c2O)SC(=S)N1Cc1ccccc1	-1	15	32	47	26	·	·
CC1=CC(C)(C)N(C(=O)CN2C(=O)c3ccccc3C2=O)c2ccc(C)cc21	0	44*	40	60*	18	50*	59*
COc1ccccc1CN1CCc2c([nH]c3ccccc23)C1	-2	-6	4	-4	8	·	·
CCc1ccc(/C=C(\C)C(=O)c2c(C)cc(C)[nH]c2=O)cc1	1	2	20	13	5	·	·
COc1cccc(/C=N/n2c(N)nc3ccccc32)c1OC	2	44*	10	60*	-12	45*	38
COC(=O)c1ccccc1NC(=S)NC(=O)c1ccc(C)cc1	2	51*	26	60*	4	15	45*
Cc1cc(NC(=O)c2ccco2)sc1C	0	43*	0	52*	33	27	59*
O=C(O)CC1(CC(=O)NCc2ccc(Cl)cc2)CCCCC1	3	3	-7	-8	-13	·	·
O=S(=O)(c1ccc2ccccc2c1)N1CCN(c2ccc(O)cc2)CC1	-1	44*	31	58*	-15	44*	48*
Cc1cc(-n2c(C)cc(C(=O)COc3ccc(F)c(F)c3)c2C)no1	1	3	-3	22	-20	·	·
CCN(C(=O)COc1ccc(F)cc1Br)c1c(N)n(Cc2ccccc2)c(=O)[nH]c1=O	0	-2	-1	0	·	·	·
CCCC(=O)Nc1ccc(NC(=S)NC(=O)c2cccs2)cc1	3	10	-22	-27	22	·	·
O=C(N/N=C/c1cccs1)c1ccc2ncccc2c1	1	15	-24	22	-18	·	·
O=C(NC(=S)NC1CCCCCC1)c1cncc(Br)c1	-1	44*	34	51*	1	-1	42*
COc1ccc(Cc2nn3c(-c4ccccc4OC)nnc3s2)cc1	-2	-31	-13	-5	-20	·	·

Screening results deposited in PubChem by several laboratories.
